Here are results for three compounds from PubChem BioAssay (Tox21).

A short description of experiment [1]: qHTS assay to identify small molecule antagonists of the thyroid receptor (TR) signaling pathway - cell viability counter screen (AID 743064). Also: potency is read from the fitted curve at half-maximal effect; nearly all actives have a fitted effect of over 50% in size. In short, it runs like this: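 Counter screen for cytotoxicity: compound plus T3 (1 nM final) on GH3.TRE-Luc cells, 23.5 h at 37 °C, then fluorescence viability readout with CellTiter-Fluor.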
(In general: qHTS replaces the single test concentration by a dilution series.)

The target in experiment [2] is Estrogen receptor (Homo sapiens) (UniProt P03372). The experiment in a line: qHTS assay to identify small molecule antagonists of the estrogen receptor alpha (ER-alpha) signaling pathway (AID 743069; active = well fitted curve in the direction sought with a large enough effect in the signal ratio in the repeat runs, not every such curve was filed as active; inconclusive = weak or mixed curves, or effect the other way; inactive = no such curve, though single readings can be large or run the other way; the % refers to the signal ratio; also: potency is read from the fitted curve at half-maximal effect). The gist of the method:
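Screening used a UAS-driven beta-lactamase reporter integrated into HEK293 cells expressing ER-alpha, stimulated with 17beta-estradiol alongside test compounds over 18 hr at 37C; signal came from LiveBLAzer B/G FRET fluorescence.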

Experiment [3] is described as follows: qHTS assay to identify small molecule antagonists of the estrogen receptor alpha (ER-alpha) signaling pathway - cell viability counter screen (AID 743074; calls by dose curve; also: nearly all actives have a fitted effect of over 45% in size).
Experiment [4] concerns the target Estrogen receptor (Homo sapiens) (UniProt P03372). Kind of experiment: qHTS assay to identify small molecule agonists of the estrogen receptor alpha (ER-alpha) signaling pathway (AID 743075; calls by dose curve).
Experiment [5] is described as follows: qHTS assay to identify small molecule antagonists of the estrogen receptor alpha (ER-alpha) signaling pathway using the BG1 cell line - cell viability counter screen (AID 743081).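 Also: compound given together with 17beta-estradiol as the ER stimulus; series mostly up to about 70 µM; nearly all actives have a fitted effect of over 45% in size.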
The target in a further experiment is Aromatase (Homo sapiens) (UniProt P11511). The experiment in a line: qHTS assay to identify aromatase inhibitors (AID 743083). Also: nearly all actives have a fitted effect of over 55% in size. Also: potency is read from the fitted curve at half-maximal effect.
Experiment [6] concerns the target Aryl hydrocarbon receptor (Homo sapiens) (UniProt P35869). Kind of experiment: qHTS assay to identify small molecule that activate the aryl hydrocarbon receptor (AhR) signaling pathway (AID 743085).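 Also: HG2L7.5c1 human HepG2 liver cells with stably integrated DRE-driven firefly reporter; series mostly up to about 70 µM; nearly all actives have a fitted effect of over 15% in size.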 In short, it runs like this: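 Measured in HG2L7.5c1 cells: CellTiter-Fluor signal (30 min incubation, 37C) for viability, then luciferase luminescence (30 min, room temperature). Compound contact time was 24 h at 37C, following a 5 h pre-incubation.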

A short description of experiment [7]: qHTS assay to identify small molecule that activate the aryl hydrocarbon receptor (AhR) signaling pathway - cell viability counter screen (AID 743086).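 Also: HepG2 liver cells carrying the AhR DRE luciferase reporter; series mostly up to about 70 µM; nearly all actives have a fitted effect of over 45% in size.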 In short, it runs like this:
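HepG2-AhR-luc (HG2L7.5c1) cells, 4000/well, were preincubated 5 h at 37C, exposed to compound in qHTS format for 24 hr at 37C, then given CellTiter-Fluor for 30 min; viability was read as fluorescence in the reporter wells.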

In experiment [8] the target is Peroxisome proliferator-activated receptor gamma (Homo sapiens) (UniProt P37231). Kind of experiment: qHTS assay to identify small molecule agonists of the peroxisome proliferator-activated receptor gamma (PPARg) signaling pathway (AID 743094; active = well fitted activation curve with a large enough effect in the signal ratio in the repeat runs, not every such curve was filed as active; inconclusive = weak or mixed curves, or effect the other way; inactive = no such curve, though single readings can be large or run the other way; the % refers to the signal ratio). In short, it runs like this: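 Agonism was assessed in a beta-lactamase reporter system, HEK293H cells with a stably integrated UAS-bla construct under PPARg control; the 17 h treatment at 37C preceded a 1 h room-temperature FRET substrate read.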

The nature of experiment [9]: qHTS assay for small molecule activators of the heat shock response signaling pathway - cell viability counter screen (AID 743209). Also: nearly all actives have a fitted effect of over 50% in size. The gist of the method:
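Compounds dissolved in DMSO were added to overnight-plated HSE-bla HeLa cells and left 5 h at 37 C. Cell viability was quantified by luminescence using CellTiter-Glo.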

Experiment [10] can be described thus: qHTS assay for small molecule activators of the heat shock response signaling pathway (AID 743210; active = well fitted activation curve with a large enough effect in the signal ratio in the repeat runs, with a control signal flat, not every such curve was filed as active; inconclusive = weak or mixed curves; the % refers to the signal ratio;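 also: HeLa cells with beta-lactamase reporter driven by heat shock elements; series mostly up to about 63 µM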). In short, it runs like this:
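Activation of heat shock element-controlled beta-lactamase expression is measured in HeLa cells by LiveBLAzer FRET fluorescence, with compound exposure lasting 5 h at 37 C and substrate loading 2.5 h at room temperature.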

A short description of experiment [11]: qHTS assay to identify small molecule antagonists of the thyroid receptor (TR) signaling pathway (AID 743065). Also: series mostly up to about 70 µM; nearly all actives have a fitted effect of over 55% in size. The gist of the method: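 GH3.TRE-Luc rat pituitary cells carrying two TR response elements driving luciferase were plated for 4 h, given compound plus 1 nM T3 (final), and incubated 23.5 h at 37 C. ONE-Glo luminescence measured reporter inhibition; CellTiter-Fluor fluorescence tracked cytotoxicity.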

The test system of experiment [12] is thyroid hormone receptor (rat, GH3 cells). Kind of experiment: qHTS assay to identify small molecule agonists of the thyroid receptor (TR) signaling pathway (AID 743066; calls by dose curve).
A short description of experiment [13]: qHTS assay to identify aromatase inhibitors - cell viability counter screen (AID 743084).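 Also: cells stimulated with testosterone during compound exposure; nearly all actives have a fitted effect of over 55% in size.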
Experiment [14] in a line: qHTS assay to identify small molecule antagonists of the peroxisome proliferator-activated receptor gamma (PPARg) signaling pathway - cell viability counter screen (AID 743194). Also: nearly all actives have a fitted effect of over 55% in size. The gist of the method:
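PPARg-UAS-bla HEK293H cells were plated, rested 5 h at 37 C, then treated with compounds plus rosiglitazone (50 nM final) for 17 h at 37 C; viability was then read by CellTiter-Glo luminescence after 30 min at room temperature.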

The nature of experiment [15]: qHTS assay for small molecule agonists of the antioxidant response element (ARE) signaling pathway (AID 743202; active = well fitted activation curve with a large enough effect in the signal ratio in the repeat runs, not every such curve was filed as active; inconclusive = weak or mixed curves, or effect the other way; inactive = no such curve, though single readings can be large or run the other way; the % refers to the signal ratio; also: potency is read from the fitted curve at half-maximal effect). The gist of the method:
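Steps: seed ARE-bla HepG2 cells (2,000/well); incubate 5 h at 37 C; add compounds by pin tool; incubate 16 h at 37 C; add FRET substrate; read fluorescence after 2 h at RT.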

A short description of experiment [16]: qHTS assay for small molecule agonists of the antioxidant response element (ARE) signaling pathway - cell viability counter screen (AID 743203; calls by dose curve; also: nearly all actives have a fitted effect of over 55% in size). The gist of the method:
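ATP content via CellTiter-Glo luminescence served as the viability measure. Cells: ARE-bla HepG2, 2,000 per well. Exposure: 16 hrs, 37C/5% CO2.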

SMILES strings stand for the structures. The source made the active and inactive calls. Unless noted, calls follow the shape of the dose curve; as a rule, active = well fitted curve in the direction sought with a large enough effect in the repeat runs; inconclusive = weak or mixed curves; inactive = no such curve, though single readings can be large; an effect the other way counts as inactive or inconclusive.

Sequence of Peroxisome proliferator-activated receptor gamma (Homo sapiens) (P37231 whole entry, looked up): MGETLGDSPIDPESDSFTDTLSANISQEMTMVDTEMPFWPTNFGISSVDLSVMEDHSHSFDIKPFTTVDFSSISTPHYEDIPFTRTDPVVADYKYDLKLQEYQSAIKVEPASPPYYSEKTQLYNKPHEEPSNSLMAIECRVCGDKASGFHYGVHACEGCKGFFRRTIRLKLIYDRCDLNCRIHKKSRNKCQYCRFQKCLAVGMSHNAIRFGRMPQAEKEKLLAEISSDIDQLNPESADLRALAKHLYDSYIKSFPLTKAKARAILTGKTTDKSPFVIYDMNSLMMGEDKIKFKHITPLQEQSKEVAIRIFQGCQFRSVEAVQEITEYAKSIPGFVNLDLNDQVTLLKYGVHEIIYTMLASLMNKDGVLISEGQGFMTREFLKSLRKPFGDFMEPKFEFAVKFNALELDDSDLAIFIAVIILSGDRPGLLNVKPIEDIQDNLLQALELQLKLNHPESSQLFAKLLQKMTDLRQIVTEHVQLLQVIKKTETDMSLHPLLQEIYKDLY
Sequence of Aromatase (Homo sapiens) (P11511 whole entry, looked up): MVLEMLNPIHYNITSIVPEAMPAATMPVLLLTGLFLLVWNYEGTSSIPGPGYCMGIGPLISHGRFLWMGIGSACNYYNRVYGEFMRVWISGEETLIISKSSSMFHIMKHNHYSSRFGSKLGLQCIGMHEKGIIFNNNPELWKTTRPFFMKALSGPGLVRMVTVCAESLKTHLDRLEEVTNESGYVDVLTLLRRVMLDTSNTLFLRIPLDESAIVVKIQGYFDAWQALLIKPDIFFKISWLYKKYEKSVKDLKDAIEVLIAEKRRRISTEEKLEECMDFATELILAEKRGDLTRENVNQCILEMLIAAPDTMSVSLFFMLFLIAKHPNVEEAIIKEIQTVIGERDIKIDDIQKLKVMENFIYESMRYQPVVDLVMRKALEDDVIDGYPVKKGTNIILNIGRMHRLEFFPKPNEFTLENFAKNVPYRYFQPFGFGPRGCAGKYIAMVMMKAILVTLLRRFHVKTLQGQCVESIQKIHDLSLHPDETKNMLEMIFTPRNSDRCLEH
Sequence of Estrogen receptor (Homo sapiens) (P03372 whole entry, looked up): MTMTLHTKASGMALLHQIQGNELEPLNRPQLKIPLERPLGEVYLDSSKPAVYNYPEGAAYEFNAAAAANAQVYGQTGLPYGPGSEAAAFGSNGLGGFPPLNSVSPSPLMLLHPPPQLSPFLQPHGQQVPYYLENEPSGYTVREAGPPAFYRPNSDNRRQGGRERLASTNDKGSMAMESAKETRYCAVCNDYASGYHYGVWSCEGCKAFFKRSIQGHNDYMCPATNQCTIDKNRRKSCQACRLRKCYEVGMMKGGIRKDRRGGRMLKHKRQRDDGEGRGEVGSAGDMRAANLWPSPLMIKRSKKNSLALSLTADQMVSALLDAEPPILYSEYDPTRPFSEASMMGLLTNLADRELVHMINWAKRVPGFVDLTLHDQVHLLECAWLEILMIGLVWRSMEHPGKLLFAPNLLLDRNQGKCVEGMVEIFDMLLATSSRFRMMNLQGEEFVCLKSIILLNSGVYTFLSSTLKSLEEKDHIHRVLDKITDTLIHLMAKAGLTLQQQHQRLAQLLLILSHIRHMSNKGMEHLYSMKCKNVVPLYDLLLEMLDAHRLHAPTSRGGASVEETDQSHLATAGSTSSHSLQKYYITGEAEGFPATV
Sequence of Aryl hydrocarbon receptor (Homo sapiens) (P35869 whole entry, looked up): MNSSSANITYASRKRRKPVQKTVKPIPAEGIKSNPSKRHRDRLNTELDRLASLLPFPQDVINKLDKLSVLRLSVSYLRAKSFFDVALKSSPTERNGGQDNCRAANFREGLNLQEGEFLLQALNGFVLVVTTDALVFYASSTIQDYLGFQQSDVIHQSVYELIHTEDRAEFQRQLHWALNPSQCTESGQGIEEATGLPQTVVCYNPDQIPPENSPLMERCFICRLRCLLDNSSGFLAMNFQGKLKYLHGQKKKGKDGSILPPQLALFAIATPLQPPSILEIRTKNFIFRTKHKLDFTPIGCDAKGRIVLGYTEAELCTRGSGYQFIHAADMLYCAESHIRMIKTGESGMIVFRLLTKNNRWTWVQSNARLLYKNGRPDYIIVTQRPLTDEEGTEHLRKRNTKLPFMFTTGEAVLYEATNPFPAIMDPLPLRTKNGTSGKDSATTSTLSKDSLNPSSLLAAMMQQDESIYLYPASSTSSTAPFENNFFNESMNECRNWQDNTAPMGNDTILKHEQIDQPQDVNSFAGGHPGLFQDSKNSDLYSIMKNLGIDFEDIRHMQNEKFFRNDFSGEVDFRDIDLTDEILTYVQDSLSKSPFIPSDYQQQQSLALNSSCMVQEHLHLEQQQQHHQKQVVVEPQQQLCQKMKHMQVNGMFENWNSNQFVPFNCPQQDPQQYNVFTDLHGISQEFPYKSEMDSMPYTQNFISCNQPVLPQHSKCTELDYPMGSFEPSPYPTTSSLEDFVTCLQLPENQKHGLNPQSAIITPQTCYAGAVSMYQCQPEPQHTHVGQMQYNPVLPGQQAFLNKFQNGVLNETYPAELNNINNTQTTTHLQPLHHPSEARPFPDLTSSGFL

Regarding `CC(C)(C)c1cc(O)c(C(C)(C)C)cc1O`, the Potency in experiment [1] is 48.6 µM (active); in experiment [2], 43.6 µM [inconclusive] (active); with Aromatase (Homo sapiens), 21.7 µM (active). Also, the compound was classed as inactive in experiment [3] and in [10]. Besides, the Potency entry in experiment [4], in experiment [5], in experiment [6], in [7], in [8] and in [9] was “inactive” each time.
On to `O=C(O)/C=C/c1cnc[nH]1`, for which the Potency entry (in experiment [11]; in experiment [12]; in experiment [5]; with Aromatase (Homo sapiens); in experiment [13]; in [6]) was “inactive” each time. Moreover, the Potency entry in experiment [7], in experiment [8], in experiment [14], in [15], in experiment [16] and in experiment [9] was “inactive” in each case. The outcome in experiment [3] and in experiment [10] was inactive.
Regarding `O=C(CC(=O)c1ccccc1)c1ccccc1`, the Potency entry (in experiment [11]; in experiment [12]; in [5]; with Aromatase (Homo sapiens); in [13]; in experiment [7]) was “inactive” each time. For the same compound, the Potency result in experiment [8], in [14], in [16] and in [9] was “inactive” each time. The compound was called inactive in [3] and in experiment [10]. Further, the Potency in experiment [15] is 23.3 µM (active).
